Compound activity as filed in PubChem.
FBPA coupling cs – counter-screen for Giardia aldolase inhibitors: coupling enzyme system | activity change, negative = inhibition, % at 58.2 µM, hits read low | coupling enzyme system counterscreen, AmpLite Red fluorescence | AID 2472 | actives 0.67% (n = 290,000); in the data active means activity change below about -30%
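Final compound at 57.5 uM, incubated 10 min at RT with coupling enzyme reagent (glyceraldehyde-3-phosphate), then 20 min with substrate and AmpLite Red detection. Fluorescence read at 525/598 nm; tests interference with the coupling assay, not aldolase inhibition.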
Sfp inh – inhibitors of Bacillus subtilis Sfp phosphopantetheinyl transferase; Q9F4F7; Biochemical Sfp PPTase activity, qHTS; Potency, µM, most hits filed as inhibitors; actives 3.5% (n = 310,000);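 further: the enzyme is Sfp with the accession as filed and its product quenches rhodamine fluorescence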
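Buffer: 50 mM Hepes-Na pH 7.6, 10 mM MgCl2, 0.01% Nonidet P-40, 0.01% BSA. Enzyme 15 nM, pre-exposed to compound 15 min; substrates then added and fluorescence change tracked over 30 min.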
Giardia kill – kills Giardia lamblia. Giardia lamblia trophozoite viability. activity change, % at 7.66 µM, hits read low. actives 0.15% (n = 340,000). AID 540267; in the data active means activity change below about -80%; inconclusive means between about -30% and that limit;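 further: parasites exposed to compound for two days anaerobically before the ATP read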
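Killing of trophozoites was scored by loss of ATP luminescence after a 48 hrs anaerobic exposure to compounds at 37 deg C, using 100 cells per well.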
ELG1 repair inh – blocks ELG1-dependent DNA repair in HEK293T cells. HEK293T ELG1-luciferase reporter, luminescence, 16 h; DNA damage induced by 5-fluorouridine. Potency, µM (series often up to 46.1 µM), actives largely listed as inhibitors. actives 2.3% (n = 330,000); further: nearly all actives have a fitted effect of over 55% in size
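Overnight (16 hr) co-exposure of 2,000 cells/well to 5-fluorouridine and compound at 37 °C preceded detection. Luciferase was quantified via ONE-Glo luminescence; loss of signal denotes inhibition.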
Of the large screens only hits and unclear results are named; the others gave an inactive call; ! = a repeat was not active. Sampled rows, rich in hits. Any-hit rate of the full collection: about 5.5%. Unless noted, the call rests on the fitted dose curve; in most records, active means well fitted curve in the direction sought with a large enough effect; inconclusive means small, poorly fitted or top-dose-only effect, or another doubt; inactive means no such curve, though single readings can be large; an effect the other way counts as inactive or inconclusive.

Cc1ccc(/C=C2\SC(=S)N(C3CCS(=O)(=O)C3)C2=O)o1 (stereo not given)	Sfp inh 50µM, ELG1 repair inh inconclusive
CCc1ccc2c(CC(=O)Nc3cccc(S(=O)(=O)N4CCOCC4)c3)coc2c1	none (no result: FBPA coupling cs, Sfp inh)
Cc1sc2ncnc(N3CCC(C(=O)NCC(=O)Nc4ccc(F)c(F)c4)CC3)c2c1C	ELG1 repair inh inconclusive
Cc1ccc(C)c(Oc2coc3cc(OCC(=O)Nc4ccccc4C(C)C)ccc3c2=O)c1	ELG1 repair inh 26µM (no result: Giardia kill)
O=C(O)c1ccccc1NS(=O)(=O)c1cccc(-n2sc3ccccc3c2=O)c1	Sfp inh 2µM
COc1ccc(-n2c(SCC(=O)Nc3nc(C)cs3)nnc2-c2ccoc2C)cc1	ELG1 repair inh 23.1µM
Cn1cc(C(=O)c2ccc(Cl)cc2Cl)cc1C(=O)N/N=C(\N)COc1ccc(Cl)cc1Cl	ELG1 repair inh 23µM
CN(C)c1ccc(NC(=O)CSc2nnc(-c3ccco3)c(-c3ccco3)n2)cc1	Sfp inh inconclusive, ELG1 repair inh inconclusive
COc1ccc(NC(=O)C(CCSC)N2C(=O)c3ccccc3C2=O)cc1 (stereo not given)	Sfp inh 50µM
O=C1Cc2ccccc2Sc2cc(OCCCN3CCCCC3)ccc21	none
Cc1ccnn1CCC(=O)N1CCCC(N2CCN(c3cccc(Cl)c3)CC2)C1 (stereo not given)	none (no result: FBPA coupling cs)
CCn1c(SCC(=O)Nc2ccc(Cl)cc2)nc2nc3c(cc2c1=O)CCCC3	Sfp inh inconclusive, ELG1 repair inh inconclusive
N[C@@H](Cc1cnc[nH]1)C(=O)Nc1ccc2ccccc2c1	none (no result: FBPA coupling cs, Sfp inh, ELG1 repair inh)
O=c1c2c(nc3c(-c4ccc(Cl)cc4)c[nH]n13)CCC2	Sfp inh inconclusive, ELG1 repair inh 13µM
COCCC(=O)N1CCC(Oc2ccc(C(=O)NCc3cccc(C)n3)cc2)CC1	none (no result: FBPA coupling cs)
CC(=O)Oc1ccc(-c2ccc(C(=O)NCCc3ccc(S(N)(=O)=O)cc3)cc2)cc1	none
COCCNC(=O)c1c[nH]c2ccc(S(=O)(=O)Nc3ccccc3F)cc2c1=O	none
CCNC(=O)c1sc(=S)n(-c2ccc(C)cc2)c1N	Sfp inh 56µM
Cc1cc(C)c(S(=O)(=O)Nc2ccc[nH]c2=O)c(C)c1	FBPA coupling cs -72, Sfp inh 50µM
Cc1nnc2sc(-c3csc4c3CCCC4)nn12	ELG1 repair inh inconclusive
O=C1N[C@@H](c2ccccc2)COC(=O)[C@H](Cc2ccc(F)cc2)C/C=C\C[C@H]1CC(=O)N(CCO)Cc1ccccc1	none (no result: FBPA coupling cs, Sfp inh, ELG1 repair inh)
O=c1c2c(-c3ccccc3)csc2nc2n1CCC2	Sfp inh 32µM
CC(C)(C)S(=O)(=O)/C(C#N)=N/Nc1ccc(C#N)cc1	ELG1 repair inh 18µM
COc1cc(OC)c(OC)cc1CN1CCN(c2ccccc2OC)CC1	none
COc1ccc(CCCn2ncc3c2nc(N)n2nc(-c4ccco4)nc32)cc1	none (no result: Giardia kill, ELG1 repair inh)
CCn1c(N2CCN(S(=O)(=O)c3ccc(F)cc3)CC2)nc2ccccc21	ELG1 repair inh inconclusive
Cc1noc(C)c1S(=O)(=O)N1CCCC(C(=O)Nc2ccc(Cl)cn2)C1 (stereo not given)	ELG1 repair inh 16µM
Cc1cccc(NC(=O)CSc2nc3nc4c(cc3c(=O)n2-c2ccccc2)CCCC4)c1	ELG1 repair inh 15µM
CC(C)c1ccccc1NC(=O)CNCCc1ccc(C(F)(F)F)cc1	Sfp inh 79.4µM
CCN(c1ccccc1)S(=O)(=O)c1ccc(Cl)c(NC(=O)CN2CCCCCC2)c1	Sfp inh 56.2µM, ELG1 repair inh 16.4µM
COc1cc2c(cc1OC)C(C(=O)c1ccc(OC)c(OC)c1O)=NCC2	none (no result: Giardia kill, ELG1 repair inh)
COc1ccc(C(=O)Nc2ccccc2C(=O)Nc2ccncc2)cc1	Giardia kill inconclusive, ELG1 repair inh inconclusive
COc1ccc(-c2cccc(NC(=O)COc3ccc(Cl)cc3)c2)nn1	none
CCOC(=O)CN(C(=O)COc1nc(-c2ccccc2)cc(C)c1C#N)c1ccccc1C	ELG1 repair inh 21µM
CN(c1ccc(F)cc1)S(=O)(=O)c1ccc(Cl)c(C(=O)Nc2ccncc2)c1	ELG1 repair inh 12µM (no result: FBPA coupling cs, Sfp inh)
Cc1ccc(-c2nc(=S)c3c(n2Cc2ccco2)CC(C)(C)OC3)cc1	Sfp inh 56µM
CCOC(=O)N1CCN(C(=O)C(C)N(c2ccc(Oc3ccccc3)cc2)S(C)(=O)=O)CC1 (stereo not given)	ELG1 repair inh 6.5µM
Cc1cccc(-c2nn(-c3ccccc3)cc2C(=O)Nc2cccc(S(=O)(=O)NC3=NCCC3)c2)c1	ELG1 repair inh inconclusive (no result: FBPA coupling cs, Sfp inh)
Cc1ccc(Cl)c2c1=NC(=O)C=2c1[nH]c(=S)[nH]c1O	Sfp inh 40µM
CC(C)CNS(=O)(=O)c1ccc(CCC(=O)N2CCN(Cc3ccccc3)CC2)cc1	ELG1 repair inh inconclusive
COC(=O)CCSc1cc(NCCOC(C)=O)c([N+](=O)[O-])c2nonc12	none
CCOc1ccc(N2CSC3=C(C#N)C(c4ccco4)CC(=O)N3C2)cc1 (stereo not given)	Sfp inh 3.2µM
O=C(O)c1cc(O)c2c(c1)C(=O)c1cc(O)cc(O)c1C2=O	Sfp inh 10µM!
Cc1ccc(NC(=O)c2ccc(-n3cccn3)c([N+](=O)[O-])c2)cc1	none
S=C(c1ccc(Br)cc1)N1CCN(Cc2ccccc2)CC1	Sfp inh 11.2µM
